Consider 25 molecules from PubChem BioAssay (NCATS).

Molecules are shown by their SMILES. Inconclusive results are not listed. Entries that show only a call come without a potency. Activity calls are given as the source filed them. Calls follow the shape of the dose curve; as a rule, active = well fitted inhibition curve with a large enough effect; inconclusive = small, poorly fitted or top-dose-only effect; inactive = flat fitted curve, though single readings scatter.
Potency is read from the fitted curve at half-maximal effect.

The subject of the first experiment is DFO2036. As to the kind of experiment: qHTS profiling for inhibitors of Plasmodium falciparum proliferation (AID 504749). Also: nearly all actives have a fitted effect of over 60% in size. As to conditions: P. falciparum in erythrocytes, SYBR Green DNA, 72 h; series mostly up to 28.7 µM. Summed up: (§1)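 P. falciparum-infected erythrocytes (0.3% parasitemia, 2.5% hematocrit final) were exposed to compounds for 72 h at 37 C in 5% CO2, then lysed with SYBR Green buffer overnight at room temperature; parasite DNA fluorescence was normalized to artemisinin and DMSO controls.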
In general terms: Quantitative high-throughput screening tests each substance at several concentrations.
For `COC(=O)Nc1nc2ccc(C(=O)c3ccccc3)cc2[nH]1`, the Potency entry was “inactive”. Still for that read-out and setting: for `Oc1c(Cl)cc(Cl)c2cccnc12` the value was 10000 nM (active); for `Cc1oc(=O)oc1CN1CCN(c2cc3c(cc2F)c(=O)c(C(=O)O)c2n3C(C)S2)CC1` (stereo unspecified), 7940 nM (active); for `CCOC(=O)c1ccc(C#Cc2ccc3c(c2)C(C)(C)CCS3)nc1`, “inactive”. Still for that read-out and setting: the same measure for `COc1c(N2CCNC(C)C2)c(F)cc2c(=O)c(C(=O)O)cn(C3CC3)c12` (stereo unspecified): “inactive”; for `CC(N)C12CC3CC(CC(C3)C1)C2` (stereo unspecified): “inactive”.

With `COc1cc2c(Nc3ccc(Br)cc3F)ncnc2cc1OCC1CCN(C)CC1`, the Potency was 794 nM (active). With `COc1ccc(C(=O)CC(=O)c2ccc(C(C)(C)C)cc2)cc1`, the Potency entry was “inactive”. Same read-out and setting: the same measure for `CCCCOc1ccc(CC(=O)NO)cc1`: 2820 nM (active); for `COc1nc(N)nc2c1ncn2[C@@H]1O[C@H](CO)[C@@H](O)[C@@H]1O`: “inactive”; for `CCC(C)(C)c1ccc(CC(C)CN2C[C@@H](C)O[C@@H](C)C2)cc1` (stereo partly specified): “inactive”. `NC(=O)N1c2ccccc2CC(=O)c2ccccc21`: the Potency entry is “inactive”.

For the molecule `CN1CCCC(n2nc(Cc3ccc(Cl)cc3)c3ccccc3c2=O)CC1` (stereo unspecified), the Potency entry is “inactive”.

On to `COc1cccc(N(C)C(=S)Oc2ccc3c(c2)CCCC3)n1`, for which the Potency result is “inactive”. On the same count and under the same terms, for `COc1cc([C@@H]2c3cc4c(cc3[C@H](O)[C@H]3COC(=O)[C@H]23)OCO4)cc(OC)c1OC` the value was 2820 nM (active); for `CCCc1cc(C(N)=S)ccn1`, “inactive”; for `CC1=CC(=O)c2ccccc2C1=O`, “inactive”. On the same count and under the same terms, for `CN(Cc1cc(Br)cc(Br)c1N)C1CCCCC1` the value was “inactive”. Still for that read-out and setting: the same measure for `CCCc1nc(C)c2c(=O)[nH]c(-c3cc(S(=O)(=O)N4CCN(CC)CC4)ccc3OCC)nn12`: “inactive”.

The subject of another experiment is DIV14. Described as above. As to conditions: P. falciparum in erythrocytes, SYBR Green DNA, 72 h; series mostly up to 28.7 µM. The essentials: as §1
As to `CCCCCCNC(=O)n1cc(F)c(=O)[nH]c1=O`, the Potency was 5360 nM (active). In the case of `Cc1oc(=O)oc1CN1CCN(c2cc3c(cc2F)c(=O)c(C(=O)O)c2n3C(C)S2)CC1` (stereo unspecified), the Potency is 15100 nM (active). Same read-out and setting: for `COc1c(N2CCNC(C)C2)c(F)cc2c(=O)c(C(=O)O)cn(C3CC3)c12` (stereo unspecified) the value was “inactive”; for `CCn1cc(C(=O)O)c(=O)c2cc(F)c(N3CCNCC3)nc21`, “inactive”.

Turning to `COc1cc2c(Nc3ccc(Br)cc3F)ncnc2cc1OCC1CCN(C)CC1`, the Potency was 1510 nM (active). With `COc1ccc(C(=O)CC(=O)c2ccc(C(C)(C)C)cc2)cc1`, the Potency result was “inactive”. In the case of `CCCCOc1ccc(CC(=O)NO)cc1`, the Potency was 1440 nM (active).

Consider `COc1nc(N)nc2c1ncn2[C@@H]1O[C@H](CO)[C@@H](O)[C@@H]1O`, for which the Potency entry was “inactive”. Turning to `NC(=O)N1c2ccccc2CC(=O)c2ccccc21`, the Potency entry was “inactive”.

Regarding `CN1CCCC(n2nc(Cc3ccc(Cl)cc3)c3ccccc3c2=O)CC1` (stereo unspecified), the Potency is 7570 nM (active). Still for that read-out and setting: the same measure for `CNC(=O)c1cc(Oc2ccc(NC(=O)Nc3ccc(Cl)c(C(F)(F)F)c3)cc2)ccn1`: 2690 nM (active); for `CCn1cc(C(=O)O)c(=O)c2cc(F)c(N3CCNCC3)cc21`: “inactive”. Same read-out and setting: for `N[C@@H](Cc1ccc(O)c(O)c1)C(=O)O` the value was “inactive”. Still for that read-out and setting: for `COc1cc([C@@H]2c3cc4c(cc3[C@H](O)[C@H]3COC(=O)[C@H]23)OCO4)cc(OC)c1OC` the value was 2130 nM (active). Consider `CCCc1cc(C(N)=S)ccn1`, for which the Potency entry was “inactive”. Still for that read-out and setting: the same measure for `CCn1cc(C(=O)O)c(=O)c2cc(F)c(N3CCN(C)CC3)cc21`: “inactive”; for `CCCc1nc(C)c2c(=O)[nH]c(-c3cc(S(=O)(=O)N4CCN(CC)CC4)ccc3OCC)nn12`: 5360 nM (active).
